Assay results: the supplement of paper PMC11732987, “Enantioselective OTUD7B fragment discovery through chemoproteomics screening and high-throughput optimisation” (Communications Chemistry, 2025)

Experiments:
Assay in all cases: log2 ratio of Biotin-Ahx-Ub-VS probe labelling (fragment/DMSO); higher = less target engagement (more negative = stronger competition), active = hit call of the paper (q ≤ 0.05, log2 ratio ≤ -1)
Conditions in all cases: compound concentration: 200 uM; treatment time: 3 h
[1] = target: USP34 (UniProt Q70CQ2)
Procedure, shortened: (§1)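 Labelling with Biotin-Ahx-Ub-VS (0.5 µM final, 1 h) followed a 3 h triplicate treatment of HEK293T lysate (495 µg per sample, Tris/CHAPS/IGEPAL buffer with protease inhibitors) with fragment at 200 µM or vehicle. Labelled DUBs were NeutrAvidin-enriched, digested with LysC and trypsin, and run by diaPASEF LC-MS/MS. The values, average log2 fragment/vehicle ratios by unpaired t-test, come from global-median-normalised Spectronaut label-free quantities. Proteins with ≥2 unique peptides were used.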

[2] = target: T1, USP36 (UniProt Q9P275)
T1 sequence (whole entry): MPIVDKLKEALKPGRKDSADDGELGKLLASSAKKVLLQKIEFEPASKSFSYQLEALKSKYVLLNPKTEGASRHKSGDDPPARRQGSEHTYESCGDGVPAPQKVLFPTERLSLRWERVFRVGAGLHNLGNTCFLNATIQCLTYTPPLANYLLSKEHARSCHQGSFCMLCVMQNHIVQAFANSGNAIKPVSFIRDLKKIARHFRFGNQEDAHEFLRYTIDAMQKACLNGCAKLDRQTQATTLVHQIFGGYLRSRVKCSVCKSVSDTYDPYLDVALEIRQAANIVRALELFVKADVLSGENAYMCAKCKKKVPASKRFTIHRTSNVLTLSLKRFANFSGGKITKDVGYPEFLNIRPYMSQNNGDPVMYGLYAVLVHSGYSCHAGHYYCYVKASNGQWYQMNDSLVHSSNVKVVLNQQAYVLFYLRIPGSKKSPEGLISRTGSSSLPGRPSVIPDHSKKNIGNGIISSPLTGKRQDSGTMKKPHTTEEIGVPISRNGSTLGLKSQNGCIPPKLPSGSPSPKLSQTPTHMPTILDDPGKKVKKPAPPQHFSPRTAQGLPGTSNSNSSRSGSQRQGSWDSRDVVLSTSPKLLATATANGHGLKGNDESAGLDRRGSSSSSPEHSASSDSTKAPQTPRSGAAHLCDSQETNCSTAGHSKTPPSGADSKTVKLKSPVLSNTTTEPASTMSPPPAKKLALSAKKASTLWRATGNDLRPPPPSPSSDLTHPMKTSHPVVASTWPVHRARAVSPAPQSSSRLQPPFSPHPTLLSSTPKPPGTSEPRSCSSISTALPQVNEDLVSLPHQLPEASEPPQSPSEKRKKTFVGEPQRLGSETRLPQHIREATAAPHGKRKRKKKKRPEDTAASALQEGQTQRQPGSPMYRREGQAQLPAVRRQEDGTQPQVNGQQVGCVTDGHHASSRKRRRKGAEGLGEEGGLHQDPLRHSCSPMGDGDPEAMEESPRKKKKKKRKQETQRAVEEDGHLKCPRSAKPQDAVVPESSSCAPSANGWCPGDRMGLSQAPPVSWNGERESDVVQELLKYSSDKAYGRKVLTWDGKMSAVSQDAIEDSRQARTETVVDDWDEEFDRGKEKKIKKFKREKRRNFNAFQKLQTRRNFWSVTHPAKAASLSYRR
Procedure, shortened: as §1

[3] = target: T2, USP38 (UniProt Q8NB14)
T2 sequence (whole entry): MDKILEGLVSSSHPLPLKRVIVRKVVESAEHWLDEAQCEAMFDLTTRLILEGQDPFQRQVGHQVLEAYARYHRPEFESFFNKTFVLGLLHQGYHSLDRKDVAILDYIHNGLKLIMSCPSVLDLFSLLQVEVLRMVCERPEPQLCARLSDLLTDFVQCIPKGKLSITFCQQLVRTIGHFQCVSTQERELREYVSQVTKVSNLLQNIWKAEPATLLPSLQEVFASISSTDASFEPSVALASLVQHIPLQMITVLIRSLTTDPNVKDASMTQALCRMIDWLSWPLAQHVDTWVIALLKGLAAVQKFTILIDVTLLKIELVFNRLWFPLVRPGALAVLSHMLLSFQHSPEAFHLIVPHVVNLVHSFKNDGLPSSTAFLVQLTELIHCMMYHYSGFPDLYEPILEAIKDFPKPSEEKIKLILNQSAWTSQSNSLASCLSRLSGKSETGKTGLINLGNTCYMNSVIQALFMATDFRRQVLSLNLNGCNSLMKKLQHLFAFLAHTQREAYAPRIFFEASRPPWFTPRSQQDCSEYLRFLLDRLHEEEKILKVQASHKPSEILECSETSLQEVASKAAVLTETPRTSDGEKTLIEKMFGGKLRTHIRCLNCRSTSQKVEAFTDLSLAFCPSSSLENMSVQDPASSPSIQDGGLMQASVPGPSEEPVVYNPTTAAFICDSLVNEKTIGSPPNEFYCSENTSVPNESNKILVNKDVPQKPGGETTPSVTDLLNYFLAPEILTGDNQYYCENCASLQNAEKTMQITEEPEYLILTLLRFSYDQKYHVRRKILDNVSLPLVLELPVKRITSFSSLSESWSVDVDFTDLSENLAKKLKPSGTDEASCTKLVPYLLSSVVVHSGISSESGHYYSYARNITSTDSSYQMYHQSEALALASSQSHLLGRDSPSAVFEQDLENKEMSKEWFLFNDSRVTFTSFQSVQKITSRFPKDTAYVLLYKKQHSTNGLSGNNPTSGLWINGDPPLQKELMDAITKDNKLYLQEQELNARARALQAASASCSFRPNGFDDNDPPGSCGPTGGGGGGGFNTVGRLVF
Procedure, shortened: as §1

[4] = target: T3, USP39 (UniProt Q53GS9)
T3 sequence (whole entry): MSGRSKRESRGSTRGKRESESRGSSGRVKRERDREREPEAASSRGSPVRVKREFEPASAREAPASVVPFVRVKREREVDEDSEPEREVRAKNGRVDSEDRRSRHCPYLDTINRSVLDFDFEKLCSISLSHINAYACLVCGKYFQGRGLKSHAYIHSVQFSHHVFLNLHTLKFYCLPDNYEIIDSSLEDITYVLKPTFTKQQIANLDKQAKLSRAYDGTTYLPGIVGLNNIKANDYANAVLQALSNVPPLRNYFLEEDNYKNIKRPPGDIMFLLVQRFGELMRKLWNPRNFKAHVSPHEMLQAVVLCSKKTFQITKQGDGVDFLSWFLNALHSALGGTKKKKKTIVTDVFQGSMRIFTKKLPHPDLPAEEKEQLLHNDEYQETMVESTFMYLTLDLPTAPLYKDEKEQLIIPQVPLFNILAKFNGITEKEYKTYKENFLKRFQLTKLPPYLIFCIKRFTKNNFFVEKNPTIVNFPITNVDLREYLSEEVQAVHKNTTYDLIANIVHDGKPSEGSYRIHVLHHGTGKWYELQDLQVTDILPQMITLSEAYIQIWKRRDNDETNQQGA
Procedure, shortened: as §1

[5] = target: T4, USP4 (UniProt Q13107)
T4 sequence (whole entry): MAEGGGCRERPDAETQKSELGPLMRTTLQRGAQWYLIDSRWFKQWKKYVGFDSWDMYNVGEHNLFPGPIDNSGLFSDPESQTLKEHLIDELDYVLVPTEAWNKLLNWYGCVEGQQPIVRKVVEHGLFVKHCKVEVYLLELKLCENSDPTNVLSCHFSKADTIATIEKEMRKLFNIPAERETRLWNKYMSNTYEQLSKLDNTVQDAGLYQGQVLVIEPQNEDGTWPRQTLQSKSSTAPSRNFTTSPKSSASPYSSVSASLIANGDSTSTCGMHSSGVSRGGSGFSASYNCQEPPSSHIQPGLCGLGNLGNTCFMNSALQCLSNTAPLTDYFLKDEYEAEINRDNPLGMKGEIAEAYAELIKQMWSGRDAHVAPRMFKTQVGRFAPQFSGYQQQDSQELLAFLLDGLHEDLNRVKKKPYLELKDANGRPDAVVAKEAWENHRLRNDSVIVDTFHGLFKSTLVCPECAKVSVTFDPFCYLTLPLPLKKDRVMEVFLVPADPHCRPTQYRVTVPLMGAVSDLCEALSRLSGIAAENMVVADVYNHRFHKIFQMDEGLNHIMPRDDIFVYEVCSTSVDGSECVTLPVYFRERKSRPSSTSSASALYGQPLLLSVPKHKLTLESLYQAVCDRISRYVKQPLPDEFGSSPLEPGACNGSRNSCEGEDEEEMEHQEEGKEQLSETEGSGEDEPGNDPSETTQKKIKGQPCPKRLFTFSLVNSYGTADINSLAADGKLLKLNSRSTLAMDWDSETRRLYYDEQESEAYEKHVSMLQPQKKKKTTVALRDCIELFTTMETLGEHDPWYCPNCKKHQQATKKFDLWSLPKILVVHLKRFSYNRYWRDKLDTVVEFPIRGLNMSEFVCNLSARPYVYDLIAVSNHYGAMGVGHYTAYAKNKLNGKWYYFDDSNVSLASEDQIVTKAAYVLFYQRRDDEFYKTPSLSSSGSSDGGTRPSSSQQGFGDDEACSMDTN
Procedure, shortened: as §1

Measured: log2 ratio of Biotin-Ahx-Ub-VS probe labelling

Sequence of USP34 (Q70CQ2 whole entry, the tested form may be a part): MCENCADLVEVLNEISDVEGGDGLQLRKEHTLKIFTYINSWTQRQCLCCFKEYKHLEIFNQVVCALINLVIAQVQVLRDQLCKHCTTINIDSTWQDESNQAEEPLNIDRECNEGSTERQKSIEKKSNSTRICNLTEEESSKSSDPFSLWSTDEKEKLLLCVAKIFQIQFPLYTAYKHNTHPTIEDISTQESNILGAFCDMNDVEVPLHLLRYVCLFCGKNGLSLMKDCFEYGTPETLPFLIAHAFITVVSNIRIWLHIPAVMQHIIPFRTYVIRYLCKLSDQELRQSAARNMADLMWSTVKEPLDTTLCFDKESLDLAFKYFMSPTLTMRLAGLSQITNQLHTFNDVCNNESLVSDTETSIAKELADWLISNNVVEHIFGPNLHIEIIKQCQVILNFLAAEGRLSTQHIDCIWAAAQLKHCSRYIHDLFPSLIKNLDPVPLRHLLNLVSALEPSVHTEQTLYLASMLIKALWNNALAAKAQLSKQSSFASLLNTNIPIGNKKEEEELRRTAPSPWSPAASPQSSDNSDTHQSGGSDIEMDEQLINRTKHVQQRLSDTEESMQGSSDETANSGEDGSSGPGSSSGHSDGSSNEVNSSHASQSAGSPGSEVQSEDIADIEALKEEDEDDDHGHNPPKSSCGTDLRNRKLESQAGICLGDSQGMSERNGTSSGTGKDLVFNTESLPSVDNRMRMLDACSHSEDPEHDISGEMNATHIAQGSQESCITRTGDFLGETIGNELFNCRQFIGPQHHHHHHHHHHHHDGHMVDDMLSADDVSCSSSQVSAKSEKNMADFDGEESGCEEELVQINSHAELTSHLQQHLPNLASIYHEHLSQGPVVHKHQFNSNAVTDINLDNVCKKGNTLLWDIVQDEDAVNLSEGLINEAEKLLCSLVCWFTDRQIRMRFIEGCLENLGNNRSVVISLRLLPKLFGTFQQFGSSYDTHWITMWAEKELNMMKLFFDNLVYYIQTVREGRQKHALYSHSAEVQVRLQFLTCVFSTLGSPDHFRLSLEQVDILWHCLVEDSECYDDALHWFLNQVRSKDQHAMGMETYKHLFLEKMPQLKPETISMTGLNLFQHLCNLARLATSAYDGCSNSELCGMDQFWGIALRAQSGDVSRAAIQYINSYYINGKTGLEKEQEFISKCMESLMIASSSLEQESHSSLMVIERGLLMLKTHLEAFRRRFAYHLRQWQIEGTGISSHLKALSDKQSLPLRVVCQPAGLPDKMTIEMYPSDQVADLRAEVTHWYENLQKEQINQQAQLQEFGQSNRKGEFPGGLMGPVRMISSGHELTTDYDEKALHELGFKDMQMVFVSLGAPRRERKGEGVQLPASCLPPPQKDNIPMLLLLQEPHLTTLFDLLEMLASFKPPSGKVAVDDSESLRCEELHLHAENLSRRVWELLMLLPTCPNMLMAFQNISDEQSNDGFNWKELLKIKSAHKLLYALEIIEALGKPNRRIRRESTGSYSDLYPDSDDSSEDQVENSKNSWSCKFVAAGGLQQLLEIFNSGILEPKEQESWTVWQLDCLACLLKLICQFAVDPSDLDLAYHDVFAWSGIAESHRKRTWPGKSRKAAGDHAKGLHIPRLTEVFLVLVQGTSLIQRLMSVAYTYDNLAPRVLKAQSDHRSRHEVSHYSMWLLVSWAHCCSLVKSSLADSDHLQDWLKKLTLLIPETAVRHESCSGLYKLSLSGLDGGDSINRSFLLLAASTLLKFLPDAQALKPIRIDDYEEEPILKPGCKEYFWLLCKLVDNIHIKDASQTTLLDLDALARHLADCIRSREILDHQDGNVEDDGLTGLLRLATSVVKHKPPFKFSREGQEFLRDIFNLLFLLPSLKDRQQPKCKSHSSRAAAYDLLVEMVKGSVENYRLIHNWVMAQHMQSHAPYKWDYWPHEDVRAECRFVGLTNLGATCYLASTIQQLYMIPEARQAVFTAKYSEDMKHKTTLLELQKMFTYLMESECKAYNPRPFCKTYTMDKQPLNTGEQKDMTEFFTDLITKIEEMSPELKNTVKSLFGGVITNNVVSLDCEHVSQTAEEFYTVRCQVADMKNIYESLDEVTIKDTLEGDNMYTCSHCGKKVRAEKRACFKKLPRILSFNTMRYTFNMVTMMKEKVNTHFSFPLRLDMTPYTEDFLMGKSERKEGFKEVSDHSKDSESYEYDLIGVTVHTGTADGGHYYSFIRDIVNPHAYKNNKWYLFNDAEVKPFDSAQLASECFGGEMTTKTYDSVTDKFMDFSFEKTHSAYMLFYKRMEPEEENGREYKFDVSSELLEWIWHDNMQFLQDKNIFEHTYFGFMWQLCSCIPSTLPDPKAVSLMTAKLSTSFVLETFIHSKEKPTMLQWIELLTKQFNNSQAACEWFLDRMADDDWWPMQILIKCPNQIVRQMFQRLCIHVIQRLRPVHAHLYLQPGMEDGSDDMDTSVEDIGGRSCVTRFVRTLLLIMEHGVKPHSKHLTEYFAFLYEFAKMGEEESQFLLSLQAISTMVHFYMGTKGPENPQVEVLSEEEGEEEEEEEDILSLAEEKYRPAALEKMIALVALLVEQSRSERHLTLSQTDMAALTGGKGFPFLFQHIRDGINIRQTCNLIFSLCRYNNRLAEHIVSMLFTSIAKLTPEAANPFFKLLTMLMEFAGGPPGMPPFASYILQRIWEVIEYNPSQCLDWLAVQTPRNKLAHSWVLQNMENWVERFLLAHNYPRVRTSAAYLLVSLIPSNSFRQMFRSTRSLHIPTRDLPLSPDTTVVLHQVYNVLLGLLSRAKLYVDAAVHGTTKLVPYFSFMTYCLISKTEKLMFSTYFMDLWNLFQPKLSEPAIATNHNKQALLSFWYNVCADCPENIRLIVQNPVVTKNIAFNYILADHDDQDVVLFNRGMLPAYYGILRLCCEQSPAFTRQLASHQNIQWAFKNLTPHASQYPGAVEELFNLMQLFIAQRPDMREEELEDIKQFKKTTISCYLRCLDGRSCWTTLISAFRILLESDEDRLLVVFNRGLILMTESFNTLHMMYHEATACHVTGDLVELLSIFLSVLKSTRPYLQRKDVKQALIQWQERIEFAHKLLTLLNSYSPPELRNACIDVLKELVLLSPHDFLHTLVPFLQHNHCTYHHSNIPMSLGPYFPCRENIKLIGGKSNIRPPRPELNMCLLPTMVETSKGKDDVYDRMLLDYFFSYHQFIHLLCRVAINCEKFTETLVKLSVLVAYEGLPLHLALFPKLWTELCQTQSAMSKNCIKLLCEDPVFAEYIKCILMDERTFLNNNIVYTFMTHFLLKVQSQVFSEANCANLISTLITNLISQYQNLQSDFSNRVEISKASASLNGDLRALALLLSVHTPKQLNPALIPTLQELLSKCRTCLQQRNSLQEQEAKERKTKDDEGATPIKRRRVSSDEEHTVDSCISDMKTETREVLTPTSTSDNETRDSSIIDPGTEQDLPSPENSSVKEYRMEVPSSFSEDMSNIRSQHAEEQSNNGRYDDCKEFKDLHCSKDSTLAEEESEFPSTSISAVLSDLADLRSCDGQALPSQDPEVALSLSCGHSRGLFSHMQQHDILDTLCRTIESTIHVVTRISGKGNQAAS

O=C(CCl)Nc1cc2c(cc1Cl)OCCO2
inactive: [1] -0.393 | [2] 0.206 | [3] -0.183 | [4] -0.137 | [5] 0.122
